Screens from PubChem.
Shown are actives, neighbours in structure and some others; about 3.5% of the full set was active somewhere.
TEAD-YAP block – TEAD-YAP interaction inhibition | inhibition, % at 9.12 µM | AID 1259422 | HEK-TIYL cells, TEAD-Gal4/YAP UAS-luciferase luminescence | hit rate 1.4% among 640,000; in the data active = inhibition above about 32%
FBW7 act – human FBW7 E3 ligase activation, primary screen. Q969H0. AlphaScreen FBW7–phospho-cyclin E peptide binding, activator screen. normalized activity (activation), % at 26.1 µM. hit rate 0.13% among 650,000. AID 1259310; in the data active = normalized activity above about 1.9%;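 note: purified mutant Fbw7 with reduced substrate affinity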
MITF primary – inhibitors of human MITF; O75030; AlphaScreen MITF homodimerization, bead proximity signal; inhibition, % at 2.6 µM; hit rate 0.91% among 650,000; in the data active = inhibition above about 50%
GPR151 ag – activates the human receptor GPR151. PathHunter beta-arrestin GPR151 cells, luminescence. activation, % at 11.2 µM. hit rate 1% among 650,000; in the data active = activation above about 4.9%
Target sequence (Q8TDV0 whole entry, looked up): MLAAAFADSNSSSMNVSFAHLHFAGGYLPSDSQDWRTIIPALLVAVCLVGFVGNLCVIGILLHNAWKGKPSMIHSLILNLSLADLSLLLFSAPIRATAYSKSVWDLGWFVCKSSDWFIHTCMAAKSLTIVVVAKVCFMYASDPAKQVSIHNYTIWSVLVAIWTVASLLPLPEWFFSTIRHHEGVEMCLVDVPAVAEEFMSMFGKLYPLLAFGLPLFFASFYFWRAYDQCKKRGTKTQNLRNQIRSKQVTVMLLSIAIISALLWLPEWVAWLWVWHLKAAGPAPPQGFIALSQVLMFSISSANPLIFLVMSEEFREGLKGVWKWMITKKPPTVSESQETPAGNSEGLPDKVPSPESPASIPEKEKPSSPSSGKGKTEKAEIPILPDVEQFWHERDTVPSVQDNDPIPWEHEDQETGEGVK
GPR151 confirm – human GPR151 activation, confirmation screen; activation, % at 11.2 µM; 6,700 tested, under 10 active; GPR151 PathHunter beta-arrestin cells, luminescence, 90 min; % of EA-reagent control over plate median; shares compounds with GPR151 ag; AID 1508609;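 active = mean percent activation across replicates above the confirmation screen cutoff of 4.91%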
GPR119 counter – GPR119 activation, counter-screen for GPR151 activators. AID 1508611. hit rate 0.3% among 6,700. shares compounds with GPR151 ag. activation, % at 11.2 µM. GPR119 PathHunter beta-arrestin cells, luminescence, 90 min; 0 = compound-well median, 100 = enzyme-acceptor control;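 active = mean percent activation in the counterscreen above 29.09%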;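 note: counterscreen on off-target GPR119 to flag nonselective hits from the GPR151 activator screen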
A number is an active result; - = inactive; . = not tested or not shown; ! = a repeat was not active.

SMILES | TEAD-YAP block | FBW7 act | MITF primary | GPR151 ag | GPR151 confirm | GPR119 counter
COC(=O)Cc1[nH]nc2c1C1(C(=O)N(Cc3ccccc3)c3ccccc31)C(C#N)=C(N)O2 (stereo unspecified) | - | - | - | - | . | .
CNC(=O)c1c(NC(=O)COc2cccc(C)c2C)sc2c1CCCC2 | - | - | - | 5.2 | - | -
COc1cc2nc(N3CCCC3CO)nc(Nc3ccc(NC(C)=O)cc3)c2cc1OC (stereo unspecified) | - | - | - | - | . | .
CSc1nc2cc([N+](=O)[O-])ccc2n1C | - | - | - | - | . | .
COCCNCc1nc2c(c(=O)n(C)c(=O)n2C)n1Cc1ccccc1Cl | - | - | - | 5.1 | - | -
Cc1ccc(-c2c(N3CC(=O)N(CCc4ccccc4)C(=O)C3)c(=O)c2=O)cc1 | - | - | - | 6.5 | - | -
O=C1C(Cl)=C(Cl)C(=O)N1c1ccc(I)cc1 | - | - | - | - | . | .
O=C(CCN1C(=O)S/C(=C\c2ccc(Cl)cc2)C1=O)Nc1ccc(C(=O)O)cc1 | - | - | - | 6.9 | - | -
Nc1nc(NCCN2CCOCC2)cc(NCc2cccc(C(F)(F)F)c2)n1 | - | - | - | - | . | .
O=C1CC2c3ccccc3C1C1C(=O)N(c3ccccc3)C(=O)C21 (stereo unspecified) | - | - | - | 8.7 | - | -
CCOc1ccc(OCC(=O)Nc2cccc(C(=O)O)c2)cc1 | - | - | - | - | . | .
Cc1ccc(CNC(=O)CCCCCn2c(SCc3cc(C)ccc3C)nc3ccsc3c2=O)cc1 | - | - | - | - | . | .
Cc1cc(C)c(S(=O)(=O)Nc2cc3c4c(c2)CC(=O)N4CCC3)c(C)c1 | - | - | - | 5.0 | - | -
CC(C)(C)C(=O)/C=C(\N)Cc1ccccc1 | - | - | - | 8.1 | - | -
CCc1nc(N)c(C#N)c(-c2ccc([N+](=O)[O-])cc2)c1C | - | - | - | 5.3 | - | -
Cc1ccc(-c2cccc(CN3CCN(C)C(CCO)C3)c2)o1 (stereo unspecified) | - | - | - | 8.8 | - | -
O=C(NCCN1CCCCCC1)c1ncoc1-c1ccc(Cl)cc1 | - | - | - | 5.9 | - | -
COc1ccccc1N=C1SC(CC(=O)Nc2cccc([N+](=O)[O-])c2)C(=O)N1C (stereo unspecified) | - | - | - | 14 | - | -
O=C(NCc1n[nH]c(=S)n1-c1cccc(C(F)(F)F)c1)c1ccc(S(=O)(=O)N2CCCCC2)cc1 | - | - | - | 5.4 | - | -
CC(CCc1ccccc1)NC(=O)Cn1c(CO)nc2ccccc21 (stereo unspecified) | - | - | - | 6.2 | - | -
Cc1nc(C(C)NC2CCN(c3cccc(NC(=O)c4ccncc4)c3)CC2)cs1 (stereo unspecified) | - | - | - | - | . | .
Cc1ccc2oc(-c3cc(N)ccc3Cl)nc2c1 | - | - | - | - | . | .
Cc1cccc(-n2cc(-c3ccccc3)c3c(NCCc4ccccc4)ncnc32)c1 | - | - | - | 6.0 | - | -
CCOc1ccc(NC(=O)CSc2nc(NCCc3ccccc3)c3ccccc3n2)cc1 | - | - | - | 6.0 | - | -
Cc1c(C(=O)Nc2ccc(NC(=O)c3ccco3)c(Cl)c2)cccc1[N+](=O)[O-] | - | - | - | 7.3 | - | -
SMILES | TEAD-YAP block | FBW7 act | MITF primary | GPR151 ag | GPR151 confirm | GPR119 counter
O=[N+]([O-])c1ccc2nc(SCc3ccc(I)cc3)sc2c1 | - | - | - | - | . | .
Cc1ccc(NC(=O)CSc2nnc(C)s2)cc1 | - | - | - | - | . | .
CC1=C(C(=O)OCCOc2ccccc2)C(c2ccc(N(C)C)cc2)C2=C(CCCC2=O)N1 (stereo unspecified) | - | - | - | - | . | .
COC(=O)c1ccc(/C=C/C(=O)c2ccc(OC)c(OC)c2)cc1 | - | - | - | - | . | .
CCCC/C=C/c1cn2c(NC(=O)Cc3ccccc3OC)cnc2cn1 | - | - | - | - | . | .
Cc1ccccc1CNC(=O)CN(c1cc(C(F)(F)F)ccc1Cl)S(C)(=O)=O | - | - | - | - | . | .
Cc1ccc(C(=O)NNC2=NCCC2)cc1 | - | - | - | 5.6 | - | -
NNC(=O)/C(=C/c1ccc2c(c1)OCO2)NC(=O)c1ccccc1Cl | - | - | - | - | . | .
Cn1c(=O)c2c(SCCC3OCCO3)nc(C3CCCCC3)nc2n(C)c1=O | - | - | - | 7.9 | - | -
Cc1ccc(-c2ccc(OCCNC(=O)c3ccc(C)c(C)c3)nn2)cc1 | - | - | - | - | . | .
COCCNC(=S)N/N=C/c1cc(OC)c(OC)cc1OC | - | - | - | - | . | .
CN(C)CCNC(=S)Nc1ccc(F)cc1 | - | - | - | - | . | .
CCc1ccc(CN2CCC(C(=O)N3CCN(CC)CC3)CC2)cc1 | - | - | - | - | . | .
CCOc1ccc(CNC(=O)C2CCCN(c3nnc(N4CCCC4=O)s3)C2)cc1 (stereo unspecified) | - | - | - | - | . | .
CCc1ccc(C2=NC(C)(CC)NC(c3cc(Cl)ccc3O)C2)cc1 (stereo unspecified) | - | - | - | - | . | .
O=C(NC1CCCCC1)C(=S)NC1CCCC1 | - | - | - | - | . | .
CCN(CC)C(=O)C1CCCN(c2cc(C(=O)NCc3nc4ccccc4[nH]3)ccn2)C1 (stereo unspecified) | - | - | - | 6.6 | - | -
COC(=O)C1=NNC2C(=O)N(c3ccc(OC)cc3)C(=O)C12 (stereo unspecified) | - | - | - | 6.1 | - | -
COc1ccc(C(=O)N2CCC3(CC2)NC(=O)N(CCc2ccccc2)C3=O)cc1OC | - | - | - | - | . | .
CCOc1ccccc1NS(=O)(=O)c1ccc(OC)c(Cl)c1 | - | - | - | 5.5 | - | -
COc1ccc(N(CC(=O)Nc2ccccc2-c2ccccc2)S(C)(=O)=O)cc1 | - | - | - | 14.5 | - | -
Cc1[nH]nc2c1C(c1ccc(Cc3ccccc3Cl)cc1)C(C#N)=C(N)O2 (stereo unspecified) | - | - | - | - | . | .
COc1cccc(CC(=O)Nc2ccc3ccccc3c2)c1 | - | - | - | - | . | .
Cc1cc(=O)oc2c(C)c(OCC(=O)N(C)C)ccc12 | - | - | - | 18 | - | -
O=C(CC(NS(=O)(=O)c1ccc(Br)cc1)c1cccs1)NCCN1CCOCC1 (stereo unspecified) | - | - | - | - | . | .
Oc1ccc(Cl)cc1/C=N\Nc1nncc(-c2ccccc2)n1 | - | - | - | 7.4 | - | -
Cc1ccc(C)c(NC(=O)CC(C(=O)O)N2CCNCC2)c1 (stereo unspecified) | - | - | - | - | . | .
COc1cccc(-n2c(SCC(=O)N3CCc4ccccc43)nnc2-c2ccncc2)c1 | - | - | - | 6.4 | - | -
COc1ccc(NC(=O)C(=O)NCCN2CCN(C(=O)c3c(F)cccc3F)CC2)cc1 | - | - | - | 5.8 | - | -
